Results on 40 compounds are retold here after PubChem BioAssay (Tox21).

Inconclusive results are not listed. Where a call stands in place of a potency, no number is given. Activity calls are given as the source filed them. Calls come from the whole dose curve; as a rule, active = well fitted inhibition curve with a large enough effect in the repeat runs; inconclusive = weak or mixed curves; inactive = flat fitted curve, though single readings scatter.
Potency is the fitted concentration of half-maximal effect.

A short description of this test: qHTS assay to identify small molecule HDAC inhibitors (AID 1259364). Note: nearly all actives have a fitted effect of over 45% in size. Conditions: HCT-116 HDAC-Glo I/II luminescence, 2 h; series mostly up to 92.4 µM. The source says: U.S. Tox21 Program National Center for Advancing Translational Sciences [NCATS] NIH Chemical Genomics Center [NCGC] U.S. Environmental Protection Agency [EPA] National Institutes of Environmental Health Sciences [NIEHS] National Toxicology Program [NTP] U.S. Food and Drug Administration [FDA] Tox21 Assay Overview: Histone deacetylases (HDACs) are a group of epigenetic enzymes that regulate gene expression by histone deacetylation. HDACs are capable of introducing epigenetic modifications and such aberrations contribute to the onset and progression of several human diseases, thus making HDACs a popular therapeutic target. For identifying endogenous class I/II HDAC inhibitors a homogenous, luminogenic HDAC I/II cell based assay was used to measure the relative activity of class I and II HDACs from cells. Wild type HCT-116 cells were used to screen Tox21 libraries for identifying class I/II HDAC inhibitors.
Tox21 Assay Protocol Summary: HCT-116 cells were dispensed at 1,500 per well in 5uL of culture medium into white solid bottom 1536-well plates (Greiner Bio-One, Monroe, NC) using a Multidrop Combi (Thermo Scientific, Waltham, MA) dispenser. The assay plates were incubated at 37 C and 5% CO2 for an overnight, and then 23nL of compounds dissolved in DMSO and positive control were transferred using a Pintool station (Wako, San Diego, CA). The assay plates were incubated at 37C and 5% CO2 for 2hr. After compound treatment, 4uL of HDAC-Glo reagent (Promega Corporation, Madison, WI) was added to each well of the assay plates using Flying Reagent Dispenser (FRD, Aurora Discovery, San Diego, CA) and incubated the assay plates at room temperature for 30min. The luminescence signal was quantified using a ViewLux plate reader (Perkin Elmer, Shelton, CT).
Background: qHTS replaces the single test concentration by a dilution series.
As for `O=C(Nc1ccc2c(O)c(N=Nc3ccc(N=Nc4ccc(S(=O)(=O)O)cc4)cc3)c(S(=O)(=O)O)cc2c1)c1ccccc1`, the Potency entry was “inactive”. Next, `CC(=O)OCC=C(C)C`: “inactive”; `CCC(C)[O-].CCC(C)[O-].CCOC(=O)/C=C(/C)[O-].[Al+3]`: “inactive”.

In the case of `CCc1ccc(Br)cc1`, the Potency entry is “inactive”. Next, `CCN(CC)C(=O)c1cc(S(=O)(=O)Cc2ccccc2)c(N2CCC(c3ccccc3)CC2)cc1N(CC)CCN(C)C`: “inactive”; `c1ccc(C(O[C@@H]2CCCN(CCc3ccc4c(c3)OCO4)C2)c2ccccc2)cc1`: “inactive”. As for `CC(C)(C)NSc1nc2ccccc2s1`, the Potency result is “inactive”. As to `CCCCCCCCCCCCOC(=O)c1ccc(O)cc1`, the Potency entry is “inactive”. Then `CN(C)Cc1cc(C(C)(C)C)c(O)c(C(C)(C)C)c1`, with “inactive”; and `CN(C)C(=O)COC(=O)Cc1ccc(OC(=O)c2ccc(N=C(N)N)cc2)cc1`, with 37.6 nM (active). `Cc1cccc(C(=O)O)c1O`: the Potency result was “inactive”.

As to `CC(=O)[C@H]1CC[C@H]2[C@@H]3CCC4=CC(=O)CC[C@]4(C)[C@H]3CC[C@]12C`, the Potency entry is “inactive”. Then `CC1(C)CCC[C@]2(C)[C@H]3CCO[C@]3(C)CC[C@@H]12`, with “inactive”; and `C#C[C@]1(OC(C)=O)CC[C@H]2[C@@H]3CCC4=C/C(=N/O)CC[C@@H]4[C@H]3CC[C@@]21CC`, with “inactive”.

As for `O=S(=O)(O)c1ccc(N=Nc2c(O)ccc3ccccc23)cc1`, the Potency is 686 nM (active).

As to `Cc1c(C)c2c(c(C)c1O)CC[C@@](C)(CCC[C@H](C)CCC[C@H](C)CCCC(C)C)O2`, the Potency entry was “inactive”.

As to `C=Cc1ccccc1C=C`, the Potency result is “inactive”.

In the case of `O=C1CCc2ccc(OCCCCN3CCN(c4cccc(Cl)c4Cl)CC3)cc2N1`, the Potency result is “inactive”. Then `CCOC(=O)Cn1cccc1-c1nc(-c2ccc(OC)cc2)c(-c2ccc(OC)cc2)s1`, with “inactive”; and `CC(CO)Oc1ccccc1` (stereo not given), with “inactive”.

`CCCCC(CC)COC(=O)CCCCC(=O)OCc1ccccc1` (stereo not given): the Potency entry is “inactive”. Consider `Cc1c(C)c([N+](=O)[O-])c(C(C)(C)C)c([N+](=O)[O-])c1C`, for which the Potency result is “inactive”. For `ClCCl`, the Potency result was “inactive”. Regarding `Clc1sc(Cl)c(Cl)c1Cl`, the Potency entry is “inactive”. Take `COC1=C(OC)C(=O)C(CCCCCCCCCCO)=C(C)C1=O`: the Potency entry was “inactive”. Then `O=C(O)Cc1ccccc1Nc1c(Cl)cccc1Cl`, with “inactive”; and `C[Si](Cl)(c1ccccc1)c1ccccc1`, with “inactive”. Consider `C=CCn1c(=O)n(CC=C)c(=O)n(CC=C)c1=O`, for which the Potency result is “inactive”.

Turning to `O=[N+]([O-])c1ccc(O)cc1C(F)(F)F`, the Potency entry was “inactive”. `Cc1cc(=O)oc2cc(O)cc(O)c12`: the Potency entry was “inactive”. For the compound `CCCCCC(C)OC(=O)COc1ccc(Cl)c2cccnc12` (stereo not given), the Potency result was “inactive”.

For `CCCCCCCCCCCCCCCC[N+](C)(C)CC`, the Potency entry was “inactive”. Next, `Cc1nc(-c2ccc(Cl)cc2)oc1COC(C)(C)C(=O)O`: “inactive”; `CC1(C)CCC[C@]2(C)[C@H]3CC(=O)O[C@]3(C)CC[C@@H]12`: “inactive”. Then `Clc1ccnc(Cl)n1`, with “inactive”; and `Nc1ccc(C(=O)O)c(O)c1`, with “inactive”; and `C#C[C@]1(O)CC[C@H]2[C@@H]3[C@H](C)CC4=C(CCC(=O)C4)[C@H]3CC[C@@]21C`, with “inactive”. As for `CCCCOC(=O)CO`, the Potency entry is “inactive”.

Regarding `CCCC(=O)OCOC(=O)C1=C(C)NC(C)=C(C(=O)OC)C1c1cccc(Cl)c1Cl` (stereo not given), the Potency result is “inactive”. Next, `CC(=O)c1ccc(C(C)=O)cc1`: “inactive”.
